Test results from the supplement of paper PMC12350171.
Where a name gives a salt, the structure may show the parent alone.

Key:
Conditions in all cases: 20 µM
[1] = tested on: Salmonella enterica typhimurium; test: growth AUC normalised to DMSO control (fraction of control); higher = less growth inhibition, active = hit call of the paper
Summary of the method: (§1)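 Hemin and NAD were added to the medium for Haemophilus parainfluenzae. All pathogens, after two anaerobic passages, were inoculated at a starting OD578 of 0.01 into pre-reduced mGAM plates with 20 μM compound and 1% DMSO under breathable seals, and OD578 was read hourly for 24 h in three biological replicates. AUC of each growth curve was obtained with the trapezoidal rule up to the exponential-to-stationary transition and normalised to DMSO controls from the same plate.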

[2] = tested on: Shigella flexneri; test: as above
Summary of the method: as §1

[3] = tested on: Vibrio cholerae; test: as above
Summary of the method: as §1

[4] = tested on: Yersinia pseudotuberculosis; test: as above
Summary of the method: as §1

[5] = tested on: P. vulgatus RND KO; test: growth AUC normalised to DMSO control (median) (fraction of control); higher = less growth inhibition, active = hit call of the paper
Summary of the method: (§2)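 After two overnight anaerobic passages, strains were inoculated at OD578 0.01 into mGAM in 96-well plates containing approved-drug library compounds at 20 μM and 1% DMSO. Growth was followed by reading OD578 hourly for 24 h within an anaerobic incubator. Area under the curve, taken by the trapezoidal rule up to the start of stationary phase, was normalised to same-plate vehicle wells, and the median of three biological replicates is listed.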

[6] = tested on: P. vulgatus WT; test: as above
Summary of the method: as §2

[7] = tested on: S. enterica typhimurium WT; test: as above
Summary of the method: as §2

[8] = tested on: S. enterica typhimurium tolC KO; test: as above
Summary of the method: as §2

Measured: growth AUC normalised to DMSO control
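Throughout, for growth AUC normalised to DMSO control (median): active when median AUC fell below 0.1.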

CN1CCN(C2=Nc3cc(Cl)ccc3Nc3ccccc32)CC1 [Clozapine]
inactive: [1] 1.02 | [2] 1.05 | [3] 0.969 | [4] 1 | [5] 1.01 | [6] 1.02 | [7] 1 | [8] 0.977

CCOC(=O)C1=C(C)NC(C)=C(C(=O)OCC)C1c1ccccc1/C=C/C(=O)OC(C)(C)C [Lacidipine]
inactive: [1] 1.01 | [2] 1 | [3] 1.02 | [4] 1.02 | [5] 1.07 | [6] 1.06 | [7] 1 | [8] 1

Clc1ccc(C(Cn2ccnc2)OCc2csc3c(Cl)cccc23)c(Cl)c1 (stereo not drawn) [Sertaconazole nitrate]
inactive: [1] 1.02 | [2] 1.06 | [3] 1.05 | [4] 0.913 | [5] 1 | [6] 1.01 | [7] 1.01 | [8] 0.935

CC[N+](C)(C)c1cccc(O)c1 [Edrophonium chloride]
inactive: [1] 1.01 | [2] 1 | [3] 1.02 | [4] 0.964 | [5] 1.02 | [6] 1.02 | [7] 1.01 | [8] 0.992

CC(C)(C)NC[C@H](O)COc1ccccc1C1CCCC1 [Penbutolol sulfate]
inactive: [1] 1.01 | [2] 1.02 | [3] 1 | [4] 1.02 | [5] 0.994 | [6] 1.01 | [7] 1 | [8] 0.947

C[C@H](CCC(=O)O)[C@H]1CC[C@H]2[C@@H]3[C@@H](O)C[C@@H]4C[C@H](O)CC[C@]4(C)[C@H]3CC[C@]12C [Urosiol]
inactive: [1] 0.971 | [2] 1.02 | [3] 1.04 | [4] 1.01 | [5] 1.02 | [6] 1.02 | [7] 1 | [8] 1.01

CC(=O)NS(=O)(=O)c1ccc(N)cc1 [Sulfacetamide sodic hydrate]
inactive: [1] 1 | [2] 1.01 | [3] 0.988 | [4] 0.998 | [5] 1.01 | [6] 1.05 | [7] 1.01 | [8] 0.997

CN(C)CCCN1c2ccccc2CCc2ccccc21 [Imipramine hydrochloride]
inactive: [1] 0.998 | [2] 0.994 | [3] 0.935 | [4] 1.01 | [5] 1 | [6] 0.998 | [7] 1.02 | [8] 0.984

COc1ccccc1N1CCN(CCCCNC(=O)c2ccc3ccccc3c2)CC1
active: [3] 0.0446
inactive: [1] 1.01 | [2] 1.03 | [4] 0.978 | [5] 1.02 | [6] 1.08 | [7] 0.985 | [8] 0.753

CN(C)C(=N)NC(=N)N [Metformin hydrochloride]
inactive: [1] 1 | [2] 1.01 | [3] 1.02 | [4] 0.983 | [5] 1.01 | [6] 0.996 | [7] 1 | [8] 1

CC1CS(=O)(=O)CCN1/N=C/c1ccc([N+](=O)[O-])o1 (stereo not drawn) [Nifurtimox]
active: [3] 0.00876 | [5] 0.0205 | [6] 0.00686
inactive: [1] 0.981 | [2] 0.947 | [4] 0.99 | [7] 0.995 | [8] 0.962

CN(C)CCCSC(=N)N [Dimaprit dihydrochloride]
inactive: [1] 0.991 | [2] 1 | [3] 0.986 | [4] 1 | [5] 0.99 | [6] 0.999 | [7] 1 | [8] 1.01

CN(C)CCn1nnnc1SCC1=C(C(=O)O)N2C(=O)[C@@H](NC(=O)Cc3csc(N)n3)[C@H]2SC1 [Cefotiam hydrochloride]
active: [1] 0.0032 | [2] 0.0159 | [3] 0.0593 | [4] 0.03 | [5] 0.0136 | [6] 0.00849 | [7] 0.00304 | [8] 0.00289

CCOCCn1c(N2CCCN(C)CC2)nc2ccccc21 [Emedastine difumarate]
inactive: [1] 0.995 | [2] 0.997 | [3] 0.992 | [4] 0.996 | [5] 1.03 | [6] 1.05 | [7] 1 | [8] 0.989

NCCCC[C@H](N[C@@H](CCc1ccccc1)C(=O)O)C(=O)N1CCC[C@H]1C(=O)O [Lisinopril]
inactive: [1] 1.01 | [2] 1.02 | [3] 1.04 | [4] 1.01 | [5] 1.05 | [6] 1.04 | [7] 1.01 | [8] 0.997

NNCCc1ccccc1 [Phenelzine sulfate]
inactive: [1] 1.03 | [2] 1.05 | [3] 1.03 | [4] 1.02 | [5] 1.1 | [6] 1.16 | [7] 0.994 | [8] 0.955
